From PubChem BioAssay (NCATS)
Several values for one entry are separate records, joined by “and”; a condition that tells them apart may be missing. Equal values may be shown once. Results filed as inconclusive are left out. The source holds several records for some structures; these can differ, active in one and inactive in another. Activity calls are given as the source filed them. Unless noted, calls follow the shape of the full dose curve.

Tested on: not listed separately
Assay: AP1 Signaling Pathway (AID 357; active = well fitted curve in either direction with a large enough effect, not every such curve was filed as active;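 also: ME-180 reporter cells stimulated with EGF at its EC50 level; % is scaled to controls: 0 for no effect and ±100 for the full control effect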)
Conditions: ME-180 (cervical carcinoma) AP-1-bla reporter, EGF-induced, beta-lactamase ratio, 5 h; at 38 µM (top of the series)
How it was run: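 AP-1-bla ME-180 cells, Opti-MEM + 0.5% dialyzed FBS, plated overnight 37 °C. Cpd titration + EC50 EGF, 5 h 37 °C. CCF4 2.5 h RT; ex 405, em 460/530 ratio → %activity, AC50.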

**Q.** Which activity change, negative = inhibition does the source give for NCCCNCCSP(=O)(O)O here?
**A.** 11.2% (inactive)

**Q.** For CN=C(NC#N)NCCSCc1nc[nH]c1C, which activity change, negative = inhibition is on record?
**A.** -4.97% (inactive)

**Q.** For CN/C(=C\[N+](=O)[O-])NCCSCc1ccc(CN(C)C)o1, which activity change, negative = inhibition is on record?
**A.** -6.59% (inactive)

**Q.** Which activity change, negative = inhibition does the source give for CC(C)[N+](C)(CCOC(=O)C1c2ccccc2Oc2ccccc21)C(C)C here?
**A.** 3.91% (inactive)

**Q.** With c1cc(CN2CCCCC2)cc(OCCCNc2nc3ccccc3s2)c1 as the molecule, how does the activity change, negative = inhibition read?
**A.** 6.03% (inactive)

**Q.** With O=C1CC2(CCCC2)CC(=O)N1CCCCN1CCN(c2ncccn2)CC1 as the molecule, how does the activity change, negative = inhibition read?
**A.** -2.42% (inactive)

**Q.** Which activity change, negative = inhibition does the source give for Nc1nc(N)c2nc(-c3ccccc3)c(N)nc2n1 here?
**A.** -2.44% (inactive)

**Q.** For CCN1CCc2nc(N)oc2CC1, which activity change, negative = inhibition is on record?
**A.** 9.25% (inactive)

**Q.** With O=C(CCCN1CCC(O)(c2cccc(C(F)(F)F)c2)CC1)c1ccc(F)cc1 as the molecule, how does the activity change, negative = inhibition read?
**A.** 14.4% (inactive)

**Q.** Which activity change, negative = inhibition does the source give for COc1cc(Cc2cnc(N)nc2N)cc(OC)c1OC here?
**A.** -4.63% (inactive)

**Q.** Which activity change, negative = inhibition does the source give for CCCN(CCC)CCc1cccc2c1CC(=O)N2 here?
**A.** 3.44% (inactive)

**Q.** Which activity change, negative = inhibition does the source give for FC(F)(F)c1ccccc1-n1ccnc1 here?
**A.** 7.15% (inactive)

**Q.** Which activity change, negative = inhibition does the source give for CCCCNc1ccc(C(=O)OCCN(C)C)cc1 here?
**A.** 22.1% (inactive)

**Q.** Which activity change, negative = inhibition does the source give for C[N+](C)(C)CCOC(N)=O here?
**A.** 21.2% (inactive)

**Q.** For COc1cc(C(=O)OCCCN2CCCN(CCCOC(=O)c3cc(OC)c(OC)c(OC)c3)CC2)cc(OC)c1OC, which activity change, negative = inhibition is on record?
**A.** 15.7% (inactive)

**Q.** Which activity change, negative = inhibition does the source give for CCN(CC)CC(=O)Nc1c(C)cccc1C here?
**A.** 19.9% (inactive)

**Q.** Which activity change, negative = inhibition does the source give for CCCCNc1c(C(=O)OCC)c(C)nc2c1cnn2CC here?
**A.** -13.4% (inactive)

**Q.** Which activity change, negative = inhibition does the source give for COC(=O)[C@@H](N)Cc1ccc(O)c(O)c1 here?
**A.** 2.14% (inactive)

**Q.** Which activity change, negative = inhibition does the source give for CCn1nc(C(=O)O)c(=O)c2cc3c(cc21)OCO3 here?
**A.** -2.22% (inactive)

**Q.** Which activity change, negative = inhibition does the source give for Cc1ccc(S(=O)(=O)NC(=O)NN2CCCCCC2)cc1 here?
**A.** 4.52% (inactive)

**Q.** Which activity change, negative = inhibition does the source give for C[N+](C)(C)CCOC(=O)CCC(=O)OCC[N+](C)(C)C here?
**A.** -1.57% (inactive)

**Q.** With CSc1ccc(C(=O)c2[nH]c(=O)[nH]c2C)cc1 as the molecule, how does the activity change, negative = inhibition read?
**A.** -4.8% (inactive)

**Q.** For O=C(O)CN(CCOCCOCCN(CC(=O)O)CC(=O)O)CC(=O)O, which activity change, negative = inhibition is on record?
**A.** 4.77% (inactive)

**Q.** Which activity change, negative = inhibition does the source give for CN(C(=O)CCCOc1ccc2[nH]c(=O)ccc2c1)C1CCCCC1 here?
**A.** -11.1% (inactive)

**Q.** With Cc1ccc(=O)n(-c2ccccc2)c1 as the molecule, how does the activity change, negative = inhibition read?
**A.** -0.00383% (inactive)

**Q.** For COc1cc2c(cc1OC)-c1cc(=Nc3c(C)cc(C)cc3C)n(C)c(=O)n1CC2, which activity change, negative = inhibition is on record?
**A.** -25.7% (inactive)

Target: Cytochrome P450 1A2 (Homo sapiens) (UniProt P05177)
Assay: p450-cyp1a2 (AID 410); also: potency is read from the fitted curve at half-maximal effect;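 as to activity change, negative = inhibition: -100% = full effect of reference inhibitor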
Conditions: recombinant CYP1A2, luciferin-ME demethylation, luminescence; series mostly up to 57 µM; activity change, negative = inhibition: at the top concentration
How it was run: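 Inhibition was calculated relative to 57 uM furafylline (full inhibition). The reaction used human CYP1A2 at 20nM with Luciferin-ME at its Km, 100uM, driven by an NADPH-regenerating system for 60 min at room temperature.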

Sequence of Cytochrome P450 1A2 (Homo sapiens) (P05177 whole entry, looked up): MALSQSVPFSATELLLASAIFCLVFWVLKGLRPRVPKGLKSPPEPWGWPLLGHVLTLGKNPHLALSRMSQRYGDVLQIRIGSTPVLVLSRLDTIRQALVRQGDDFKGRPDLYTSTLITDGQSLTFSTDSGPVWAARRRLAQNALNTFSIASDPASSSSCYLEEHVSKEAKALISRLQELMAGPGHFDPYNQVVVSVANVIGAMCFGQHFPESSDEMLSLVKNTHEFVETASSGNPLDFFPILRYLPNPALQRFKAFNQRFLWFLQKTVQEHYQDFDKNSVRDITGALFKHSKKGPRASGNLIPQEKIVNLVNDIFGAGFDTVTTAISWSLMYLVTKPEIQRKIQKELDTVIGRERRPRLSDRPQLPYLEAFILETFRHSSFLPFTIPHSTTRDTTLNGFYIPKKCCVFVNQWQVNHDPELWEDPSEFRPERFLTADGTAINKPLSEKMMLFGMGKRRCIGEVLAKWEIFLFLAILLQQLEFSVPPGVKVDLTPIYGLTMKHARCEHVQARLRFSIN

**Q.** With NCCCNCCSP(=O)(O)O as the molecule, how does the “activity change, negative = inhibition” value read?
**A.** -7.8% (inactive)

**Q.** With CN=C(NC#N)NCCSCc1nc[nH]c1C as the molecule, how does the “activity change, negative = inhibition” value read?
**A.** -5.6% (inactive)

**Q.** Which Potency does the source give for c1cc(CN2CCCCC2)cc(OCCCNc2nc3ccccc3s2)c1 here?
**A.** 15.8 µM (active) and 31.6 µM (active)

**Q.** For CCN1CCc2nc(N)oc2CC1, which “activity change, negative = inhibition” value is on record?
**A.** -7.3% (inactive)

**Q.** Which “activity change, negative = inhibition” value does the source give for O=C(CCCN1CCC(O)(c2cccc(C(F)(F)F)c2)CC1)c1ccc(F)cc1 here?
**A.** -9.1% (inactive)

**Q.** Which Potency does the source give for NC(=O)N1c2ccccc2C=Cc2ccccc21 here?
**A.** inactive

**Q.** Which “activity change, negative = inhibition” value does the source give for CCCN(CCC)CCc1cccc2c1CC(=O)N2 here?
**A.** -4.2% (inactive)

**Q.** For FC(F)(F)c1ccccc1-n1ccnc1, which Potency is on record?
**A.** 2.51 µM (active) and 251 nM (active)

**Q.** For C[N+](C)(C)CCOC(N)=O, which Potency is on record?
**A.** inactive

**Q.** Which Potency does the source give for CCCCNc1c(C(=O)OCC)c(C)nc2c1cnn2CC here?
**A.** 631 nM (active) and 63.1 nM (active)

**Q.** Which “activity change, negative = inhibition” value does the source give for C[N+](C)(C)CCOC(=O)CCC(=O)OCC[N+](C)(C)C here?
**A.** -4.5% (inactive)

**Q.** With COc1ccc([C@@H]2Sc3ccccc3N(CCN(C)C)C(=O)[C@@H]2OC(C)=O)cc1 as the molecule, how does the “activity change, negative = inhibition” value read?
**A.** -20.6% (inactive)

**Q.** For O=C(O)CN(CCOCCOCCN(CC(=O)O)CC(=O)O)CC(=O)O, which “activity change, negative = inhibition” value is on record?
**A.** -12.6% (inactive)

**Q.** For CN(C(=O)CCCOc1ccc2[nH]c(=O)ccc2c1)C1CCCCC1, which “activity change, negative = inhibition” value is on record?
**A.** -17.5% (inactive)

**Q.** Which Potency does the source give for Cc1ccc(=O)n(-c2ccccc2)c1 here?
**A.** inactive and 31.6 µM (active)

**Q.** With CC(C)(Oc1ccc(CCNC(=O)c2ccc(Cl)cc2)cc1)C(=O)O as the molecule, how does the “activity change, negative = inhibition” value read?
**A.** -6.8% [at 25.6 µM] (inactive)

**Q.** With COc1cc2c(cc1OC)-c1cc(=Nc3c(C)cc(C)cc3C)n(C)c(=O)n1CC2 as the molecule, how does the “activity change, negative = inhibition” value read?
**A.** -18.3% (inactive)

Tested on: not listed separately
Assay: Cell Viability - BJ (AID 421);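 also: potency is read from the fitted curve at half-maximal effect; cells exposed to compound for 40 hours at 37 °C before readout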
Conditions: BJ fibroblast viability, qHTS
How it was run: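 Normal human BJ foreskin fibroblasts, 1500/well in complete medium, treated 40 hr at 37 °C. Cellular ATP by CellTiter-Glo luminescence; normalized to DMSO and 100 uM tamoxifen, AC50 from Hill fit.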

**Q.** Which Potency does the source give for CN=C(NC#N)NCCSCc1nc[nH]c1C here?
**A.** > 92 µM (inactive)

**Q.** With COc1cc(Cc2cnc(N)nc2N)cc(OC)c1OC as the molecule, how does the Potency read?
**A.** > 92 µM (inactive)

**Q.** Which Potency does the source give for NC(=O)N1c2ccccc2C=Cc2ccccc21 here?
**A.** > 92 µM (inactive)

Tested on: not listed separately
Assay: Cell Viability - Jurkat (AID 426;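 active = dose-dependent loss of cell ATP signal giving a full or clear fitted curve, ranked by lower potency value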; also: potency is read from the fitted curve at half-maximal effect)
Conditions: qHTS
How it was run: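 Seed 5000 Jurkat E6-1 cells/well; add compound; incubate 40 hr at 37 °C; add CellTiter-Glo; wait 20 min at room temperature; read luminescence. Fit concentration-response with Hill equation for AC50.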

**Q.** Which Potency does the source give for CN=C(NC#N)NCCSCc1nc[nH]c1C here?
**A.** > 92 µM (inactive)

**Q.** With COc1cc(Cc2cnc(N)nc2N)cc(OC)c1OC as the molecule, how does the Potency read?
**A.** > 92 µM (inactive)

**Q.** Which Potency does the source give for NC(=O)N1c2ccccc2C=Cc2ccccc21 here?
**A.** > 92 µM (inactive)

Tested on: not listed separately
Assay: Cell Viability - Hek293 (AID 427;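 active = compounds whose dose-response curve shows a full or clear partial loss of cell viability, called from curve shape rather than a numeric limit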;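 also: potency is read from the fitted curve at half-maximal effect; cells exposed to compound for 40 hours at 37 °C before reading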)
Conditions: qHTS
How it was run: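 HEK293 cells in complete medium were exposed to compound for 40 hr at 37 °C, then cellular ATP was read by CellTiter-Glo luminescence. Data were normalized to DMSO (basal) and 100 uM tamoxifen (100% inhibition), and AC50 came from Hill fits.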

**Q.** With CN=C(NC#N)NCCSCc1nc[nH]c1C as the molecule, how does the Potency read?
**A.** > 92 µM (inactive)

**Q.** With Nc1nc(N)c2nc(-c3ccccc3)c(N)nc2n1 as the molecule, how does the Potency read?
**A.** 18 µM (active)

**Q.** Which Potency does the source give for COc1cc(Cc2cnc(N)nc2N)cc(OC)c1OC here?
**A.** > 92 µM (inactive)

**Q.** For NC(=O)N1c2ccccc2C=Cc2ccccc21, which Potency is on record?
**A.** > 92 µM (inactive)

Tested on: not listed separately
Assay: Cell Viability - HepG2 (AID 433);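 also: potency is read from the fitted curve at half-maximal effect; potency for ATP loss meaning cytotoxicity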
Conditions: qHTS
How it was run: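 Read-out is luciferase-based quantitation of cellular ATP as a measure of viable HepG2 cells after 40 h treatment at 37 °C. Signal decrease is scaled between DMSO-only and 100 uM tamoxifen controls, with AC50 fitted by the Hill equation.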

**Q.** For CN=C(NC#N)NCCSCc1nc[nH]c1C, which Potency is on record?
**A.** > 92 µM (inactive)

**Q.** For COc1cc(Cc2cnc(N)nc2N)cc(OC)c1OC, which Potency is on record?
**A.** > 92 µM (inactive)

**Q.** With NC(=O)N1c2ccccc2C=Cc2ccccc21 as the molecule, how does the Potency read?
**A.** > 92 µM (inactive)
